From PubChem BioAssay
Most compounds without a hit are left out; they make up all but 17% or so of the library.
DT40 TDP1 no CPT = qHTS for Inhibitors of human tyrosyl-DNA phosphodiesterase 1 (TDP1): qHTS in cells in absence of CPT | DT40 Tdp1-/- hTDP1 cells, no CPT, ATP luminescence, 48 h | Potency, µM (series often up to 46.2 µM), for the others: at the top dose activity change, negative = growth inhibition, actives largely listed as inhibitors | 420,000 compounds, 15% hits; note: % is set by controls: 0 for no effect and ±100 for the full control effect; nearly all actives have a fitted effect of over 55% in size
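Readout: luminescence from CellTiter-Glo after 30 min in the dark at RT. Cells: DT40 Tdp1-/- with stable hTDP1, 400/well. Exposure: compounds alone, ≥48 hr, 37 °C.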
TDP1 cell CPT = growth inhibition of DT40 Tdp1-/-;hTDP1 cells with camptothecin (screen for TDP1 inhibitors). 420,000 compounds, 12% hits. Potency, µM (doses to about 46.2 µM), without a hit: top-dose activity change, negative = growth inhibition, hits mostly inhibitors. chicken DT40 Tdp1-/-;hTDP1 cells + 20 nM CPT, ATP luminescence, 48 h; note: % is set by controls: 0 for no effect and ±100 for the full control effect; nearly all actives have a fitted effect of over 55% in size
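Chicken DT40 Tdp1-/- cells stably complemented with human TDP1 were seeded at 400 cells/well in medium containing 20 nM camptothecin, exposed to pin-transferred compounds, and grown at 37 °C for at least 48 hr. Viability was read as ATP luminescence.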
TDP1 block = blocks human tyrosyl-DNA phosphodiesterase 1. recombinant TDP1, AlphaScreen DNA substrate cleavage. 350,000 compounds, 0.28% hits. Potency, µM (doses to about 130 µM), without a hit: top-dose activity change, negative = inhibition, actives largely listed as inhibitors. AID 485290; note: % is set by controls: 0 for no effect and ±100 for the full control effect; nearly all actives have a fitted effect of over 40% in size
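Here, a 5' biotin and 3' phosphotyrosine-FITC DNA oligonucleotide reports Tdp1 activity: intact substrate bridges AlphaScreen beads, while cleavage leaves a 3' phosphate and drops signal. All incubations at room temperature.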
ClpP mod = qHTS Assay for Activators of ClpP | 340,000 compounds, 1.9% hits | purified B. subtilis ClpP, FRET peptide cleavage, 20 min | Potency, µM (series often up to 57.5 µM), without a hit: top-dose activity change, negative = active | ATP-dependent Clp protease proteolytic subunit (Bacillus subtilis (strain 168)), P80244; active = well fitted falling curve with a large enough effect; inconclusive = small, poorly fitted or top-dose-only effect; inactive = no such curve, though single readings can be large or run the other way; note: the source files actives as falling curves though it sought activators and does not explain the sign; nearly all actives have a fitted effect of over 65% in size
Target sequence (P80244 whole entry, looked up): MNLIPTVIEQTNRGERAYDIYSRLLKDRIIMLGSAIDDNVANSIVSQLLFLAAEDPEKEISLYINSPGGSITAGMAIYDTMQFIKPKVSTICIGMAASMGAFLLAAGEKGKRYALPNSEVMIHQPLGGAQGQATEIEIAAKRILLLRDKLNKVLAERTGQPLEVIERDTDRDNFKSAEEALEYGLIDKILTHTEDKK
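Buffer: 100 mM Tris/HCl pH8, 100 mM KCl, 0.05% low protease BSA, 2.5% glycerol, 0.01% Tween-20. ClpP 10 microg/mL final; 20 min RT; delta FRET normalized to ADEP and DMSO controls.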
An asterisk follows results filed as active; ? = inconclusive; nt = no result given; [ ] = remark or other dose. Unless noted, calls come from the whole dose curve; as a rule, active = well fitted curve in the direction sought with a large enough effect; inconclusive = small, poorly fitted or top-dose-only effect, or another doubt; inactive = no such curve, though single readings can be large; an effect the other way counts as inactive or inconclusive. Potency is the fitted concentration of half-maximal effect.

SMILES	DT40 TDP1 no CPT	TDP1 cell CPT	TDP1 block	ClpP mod
COc1ccc(N2CCN(C(=O)c3cn(CC4CCCCC4)nn3)CC2)cc1	?	?	9.4%	nt
O=C(CN1C(=O)COc2ccc(Cl)cc21)Nc1ccc(F)cc1	?	?	-6.3%	-0.8%
CCN1C(=O)[C@H]2[C@H]3[C@H](O)[C@H](O)C/C(=N/OC[C@@H](O)COCc4ccco4)[C@@H]3CC[C@@H]2C1=O	nt	nt	2.6%[21 µM]	nt
CC(=O)c1ccc(N2CCN(C(=O)c3cccs3)CC2)c(F)c1	?	?	nt	-4.7%
COCCCN(CC(=O)O)S(=O)(=O)c1cccc(Cl)c1	5.7%	-1.7%	3.7%	-0.1%
CCC1=C(OC(=O)N(CC)CC)N2C(=O)OC(=NCC3CC3)[C@]2(Cc2ccccc2)[C@H]2C1=CC[C@H]1C(=O)N(C)C(=O)[C@H]12	18.4µM*	18.4µM*	4.5%	-1.4%
Oc1c(CN2CCCCC2)ccc2cccnc12	1.03µM*	1.64µM*	nt	nt
CN1CCN(c2ccc(S(=O)(=O)N3CCCCC3)cc2NC(=O)c2ccc3ccccc3c2)CC1	?	?	-5.5%	20µM*
Cc1cccc(OCCn2c(=S)[nH]c3ccccc32)c1	?	23.1µM*	-2.6%	-0.1%
CCCOP(=O)(OCCC)c1c([N+](=O)[O-])cc(C(F)(F)F)cc1[N+](=O)[O-]	18.4µM*	?	-1.4%	-2.3%
Cc1ccc2oc(-c3ccccc3)c(C(=O)O)c(=O)c2c1	23.1µM*	?	9.3%	-5.9%
CCC[C@H](CN[C@@H](CNC)[C@H](C)O)NCCc1ccc(OC)cc1	-0.6%	-7.1%	nt	-8.7%
Cc1csc(SCC(=O)NCC2Cc3cc(-c4cncnc4)ccc3O2)n1 (stereo not drawn)	-17.6%	1.6%	nt	nt
CCOC(=O)c1oc2ccccc2c1NC(=O)c1ccccc1OC	?	?	-3.1%	35.5µM*
CCOC(=O)N1CCN(S(=O)(=O)c2ccc(OCC)c3ccccc23)CC1	23.1µM*	16.4µM*	2.0%	-9.0%
COc1ccccc1NC(=O)c1cc2ccc(O)cc2o/c1=N\O	?	?	0.0%	0.7%
C=C1C(=O)C2=CC1CCC(=O)C1(C)CCC(OC(C)=O)C(C)(C)C1CC2O (stereo not drawn)	2.06µM*	2.06µM*	nt	-1.1%
Cc1ccc(C2CC(=O)N(Cc3ccccc3F)c3c2c(C)nn3-c2nc(C)cc(C)n2)cc1 (stereo not drawn)	?	?	4.7%	-1.0%
O=c1c2c3c(sc2nc2n1CCCCC2)CCC3	-28.5%	5.2%	7.0%	-1.4%
Cc1cccc(C)c1-n1nnnc1C1(C)CCC(=O)N1Cc1cccc(C(F)(F)F)c1 (stereo not drawn)	23.1µM*	23.1µM*	nt	0.2%
CC[N+](C)(C)CC/C=C1/c2ccccc2Sc2ccc(Cl)cc21	-6.2%	7.1%	2.7%	nt
COc1ccccc1S(=O)(=O)N1CCN(c2nc(-c3cccs3)nc3ccccc23)CC1	7.94µM*	10µM*	0.2%	4.0%
CC1CCc2c(sc(NC(=O)CCc3nc4ccccc4c(=O)[nH]3)c2C#N)C1 (stereo not drawn)	18.4µM*	16.4µM*	-9.8%	-3.5%
COc1ccccc1CC(=O)NCc1nn(-c2ccccc2)nc1C	?	?	-2.7%	-6.5%
CC(=O)NC(c1ccco1)c1cc(F)c2cccnc2c1O (stereo not drawn)	nt	nt	1.0%	nt
SMILES	DT40 TDP1 no CPT	TDP1 cell CPT	TDP1 block	ClpP mod
Oc1ccc(Cl)cc1C1C=C(c2ccc3c(c2)OCO3)NC(c2cc(Br)ccc2F)N1 (stereo not drawn)	nt	nt	3.0%	nt
CCN(c1ccccc1)c1cc(C)nc2nc(C)nn12	-18.0%	-20.4%	2.6%	2.6%
Cc1csc(=O)n1CCC(=O)N(C)Cc1c(F)cccc1Cl	16.4µM*	?	2.8%	nt
COc1ccccc1OC(C)C(=O)Nc1ccc(-c2nc3ccccc3s2)cc1 (stereo not drawn)	?	-25.6%	5.7%	4.1%
COc1cccc(N2CCN(S(=O)(=O)c3ccc(-n4cnnn4)cc3)CC2)c1	?	0.9%	0.3%	-1.3%
O=C(NN1CCOCC1)c1ccc(Cl)s1	-2.7%	12.5%	-1.2%	nt
Cc1ccc(C2=NS(=O)(=O)N(C)C(C(=O)Nc3cc(C)n(CC(=O)N4CCC(C)CC4)n3)=C2)cc1	20.6µM*	?	6.9%	1.1%
O=C(Cn1c(-c2cccs2)cc2cc(F)ccc21)NCCCN1CCN(c2ccccc2F)CC1	20.6µM*	20.6µM*	2.5%	31.6µM*
C=C1C=C(C(F)F)n2ncc(C(=O)NCc3ccc(OC)cc3)c2N1	?	11.2µM*	nt	-4.0%
C1CCCCCC(NCCN2CCNCC2)CCCCC1	2.59µM*	3.66µM*	nt	-4.3%
Cc1ccc2cc(CN(CCc3ccccc3)C(=S)NCCCN(C)C)c(=O)[nH]c2c1	25.9µM*	?	nt	nt
O=C(O)C[C@H](O)C[C@H](O)/C=C/c1c(C2CC2)nc2ccccc2c1-c1ccc(F)cc1	1.88µM*	2.66µM*	nt	nt
Cc1ccc(N/C(N)=N/c2nc(CSc3nnc(N)s3)cc(=O)[nH]2)cc1	13.9%	7.9%	2.7%	-1.5%
O=C(N1CCCCC1)N1CCN(C(c2ccccc2)c2ccccc2)CC1	?	?	0.0%	-0.5%
Cc1cc(NS(=O)(=O)c2ccc3c(c2)CCC(=O)N3)ccc1Cl	nt	nt	0.0%	nt
COCCNC(=O)C1(C)CCCN(Cc2noc(-c3ccccc3OC)n2)C1 (stereo not drawn)	?	?	nt	-12.7%
CCc1ccc(S(=O)(=O)NCC2(N3CCOCC3)CCCCC2)cc1	?	?	0.4%	1.3%
CCc1ccc(S(=O)(=O)N2CCN(C(=O)c3cccnc3)CC2)cc1	11.5%	-1.1%	nt	-0.1%
COC(=O)C(C(C)=O)C1=C/C(=N\S(=O)(=O)c2ccc(C)cc2)c2ccccc2C1=O (stereo not drawn)	10µM*	3.55µM*	1.0%	2.3%
CC(=O)COc1ccc2oc(=O)cc(-c3cc4ccccc4o3)c2c1	?	?	2.6%	-0.9%
O=C(NCC(c1ccco1)N1CCCC1)c1cn(-c2ccccc2)nc1-c1ccc(F)cc1 (stereo not drawn)	10.3µM*	16.4µM*	-20.9%	0.7%
CCN(CC)CCN(C(=O)c1ccc2c(c1)OCCO2)c1nc2c(Cl)cccc2s1	?	18.4µM*	8.9%	-9.2%
C/C(=N/Nc1ccnc2cc(Cl)ccc12)c1ccc(N)cc1	18.4µM*	23.1µM*	nt	-2.6%
Cc1ccc(C)c(CSC2=NN3CCCC(=O)N=C3S2)c1	16.4µM*	?	nt	nt
Cc1cc([N+](=O)[O-])ccc1NC(=O)c1csc(C)c1C	?	?	nt	1.8%
